Assay outcomes: PubChem, several laboratories
Sa ugtP lethal = growth inhibition of S. aureus ugtP deletion strain; 330,000 compounds, 0.54% hits; AID 1259309; S. aureus RN4220 ugtP deletion, OD600 growth, 16 h; growth inhibition, % (concentration not given with the values); in the data active = growth inhibition above about 68%;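 note: plate controls were untreated wells for no effect and antibiotic for full effect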
PfHsp40 rescue = restores yeast growth despite PfHsp40 toxicity; S. cerevisiae expressing PfHsp40, growth rescue, ATP luminescence; 340,000 compounds, 0.68% hits; growth rescue, % at 12.5 µM; AID 504582; in the data active = growth rescue above about 28%, passing the limit was not always enough;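 note: yeast W303a lacking pdr1 and pdr3 grown in galactose medium; growth measured after three days at 30 °C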
Sa RN4220 lethal = kills Staphylococcus aureus RN4220 | inhibition, % (concentration not given with the values) | 330,000 compounds, 0.33% hits | S. aureus RN4220 growth, OD600, 16 h | AID 1259311; in the data active = inhibition above about 85%;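 note: plate controls were untreated cells for no effect and reference antibiotic for full effect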
3CLpro inhibitor = SARS-CoV 3CLpro protease inhibition; P0C6X7; recombinant SARS-CoV 3CLpro, quenched FRET peptide cleavage; inhibition, % at 6 µM; 290,000 compounds, 0.14% hits; AID 1706; in the data active = inhibition above about 12%
BJeLR lethal = BJeLR cell viability loss. BJeLR (HRASV12) viability, CellTiter-Glo ATP luminescence, 48 h. inhibition, % (no concentration beside the values). 300,000 compounds, 0.17% hits; in the data active = inhibition above about 50%
Numbers without * were called inactive; nt = no result shown. Most compounds without a hit are left out; they make up all but 1.3% or so of the library.

SMILES | Sa ugtP lethal | PfHsp40 rescue | Sa RN4220 lethal | 3CLpro inhibitor | BJeLR lethal
O=C(NN=Cc1c(O)ccc2ccccc12)C1CC1 | 90* | -2 | 73 | nt | nt
Cc1ccc(NC(=O)C2C(c3ccccc3)C=CC(c3ccccc3)C2C(=O)O)cc1 (stereo unspecified) | 29 | 172* | -2 | 1 | 6
Clc1ccc(-c2nnnn2-c2ccc(Cl)cc2)cc1 | -4 | 0 | 3 | 2 | 4
CS(=O)(=O)c1ccc([C@@H](O)[C@@H](CF)NC(=O)C(Cl)Cl)cc1 | nt | 0 | nt | nt | nt
CCCCN1C(=O)/C(=C/c2ccc(N(C)C)cc2)C(=O)N(Cc2ccco2)C1=O | -8 | 1 | -8 | -4 | -3
O=C(NCN1CCCCC1)c1cccnc1 | 6 | -1 | 3 | 1 | 3
O=C1C2ON(c3ccccc3)C(c3ccncc3)C2C(=O)N1c1ccccc1 (stereo unspecified) | -4 | -2 | 8 | -2 | -9
CCN1/C(=C/C(C)=C/c2sc3ccccc3[n+]2CC)Sc2ccccc21 | 99* | 1 | 100* | -1 | 63*
O=C1Nc2ccccc2Oc2cc([N+](=O)[O-])cc(Oc3ccccc3)c21 | 86 | 0 | 93* | 6 | 4
CC(=O)N1CCN(c2ccc(NC(=O)c3ccc([N+](=O)[O-])o3)cc2Cl)CC1 | 100* | 2 | 99* | 2 | -4
Cn1c(O)c(/C=N/NC(=O)c2cc3ccccc3cc2O)c2ccccc21 | nt | -1 | nt | 9 | 6
CCN(C(=O)CSc1nncn1-c1ccccc1)c1c(N)n(Cc2ccccc2)c(=O)[nH]c1=O | 5 | 27* | 4 | 4 | 9
COC(=O)/C=C/c1sc2nc(C)cc(C)c2c1N=CN(C)C | 2 | 0 | 6 | 4 | nt
CCOCCCNC(=S)N1CCCN(c2nc3c(C)c(C)ccc3cc2C#N)CC1 | -11 | 1 | 5 | -4 | -3
CCn1c(SCC(=O)Nc2oc(-c3ccccc3)c(-c3ccccc3)c2C#N)nnc1-c1ccco1 | 6 | -2 | -11 | -7 | -3
CCCc1sc(N/N=C/c2ccccn2)nc1-c1ccc(F)cc1 | nt | 38* | nt | -6 | 61*
O=C(CCc1nc(-c2ccccc2F)no1)NC1CCN(Cc2ccccc2)CC1 | 5 | -1 | -1 | -5 | 6
O=C1N(c2ccc(Cl)cc2)C(c2cccnc2)N2CCCN12 (stereo unspecified) | -7 | 287* | -1 | 1 | 3
Cc1cccc(C)c1N1C(=O)C2ON(c3ccccc3)C(c3ccncc3)C2C1=O (stereo unspecified) | -3 | 254* | 2 | -5 | -6
S=C(NCc1ccco1)Nc1cccc(Cl)c1 | -21 | 4 | 2 | -1 | -17
CC(=O)N1N=C(c2ccco2)CC1c1ccco1 (stereo unspecified) | 9 | 0 | 7 | -3 | 5
O=C(CSc1ccc(-c2ccccn2)nn1)N1CCc2ccccc21 | -2 | 224* | 4 | 3 | 2
Cn1cnnc1Sc1cc(N2CCNCC2)ccc1[N+](=O)[O-] | 4 | 0 | 1 | 1 | 2
CC(C)Oc1ccc(C(=O)Nc2ccc(N3CCN(C(=O)c4ccco4)CC3)cc2)cc1 | 2 | -1 | 1 | -3 | -5
Cc1ccc(C)c(NC(=O)CCC(=O)NNC(=O)C(c2ccccc2)c2ccccc2)c1 | -1 | -1 | 8 | 2 | 17
SMILES | Sa ugtP lethal | PfHsp40 rescue | Sa RN4220 lethal | 3CLpro inhibitor | BJeLR lethal
Cc1ccc(-n2c(-c3ccc(Br)cc3)c[n+]3c2CCc2ccc4cccnc4c2-3)cc1 | 90 | 9 | 99* | 1 | 77*
CCCN(CC(=O)Nc1cc(Cl)cc(Cl)c1)CC(=O)Nc1ccc(F)c(F)c1F | 91* | 2 | 89* | 3 | -8
c1ccc(-c2nnc(-c3ccccn3)nc2NC2CCCCC2)cc1 | 89 | 46* | 97* | 6 | 66*
CC1CCCCC1NC(=O)/C(C#N)=C/c1ccccc1F (stereo unspecified) | 46 | 111* | 46 | 2 | -7
CC1CC(C)CC(C)C(O)C(C#N)=CC=CCC(C2CCCC2C(=O)O)OC(=O)CC(O)C(C)C1 (stereo unspecified) | nt | 401* | nt | nt | nt
Cc1nnc(SCC2=C(C(=O)O)N3C(=O)[C@@H](NC(=O)Cn4cnnn4)[C@H]3SC2)s1 | 100* | -1 | 97* | -2 | 0
CCOc1ccc(S(=O)(=O)N2CCN(C(=S)NCc3ccco3)CC2)cc1 | -2 | 0 | -4 | 1 | -2
Cc1ccc(C(=O)Nn2cnc3ccccc3c2=O)cc1C | 0 | 2 | -2 | -4 | -2
Cc1cc(C(=O)N2CCC(Cc3ccccc3)CC2)no1 | 14 | -1 | 2 | -1 | -10
Cc1ccc(C)c(C(=O)c2c(C)nc3sccn23)c1 | 0 | 1 | 3 | 5 | nt
Cc1cccc(C(=O)NNC(=S)NC(=O)c2ccccc2)c1 | 20 | 127* | 52 | nt | 0
COc1cc(/C=C/c2nc3ccccc3c(=O)n2-c2ccccc2O)ccc1O | 99* | 2 | 93* | 2 | -11
CC(C)(C)OC(=O)NN=C(c1ccc(O)cc1)c1ccc(O)cc1 | 99* | 15 | 99* | -4 | -5
N#Cc1c(NC(=O)c2ccccc2)sc2c1CCCCC2 | 10 | 0 | 27 | 0 | 5
CCCCN1C=CC(=C2C(=O)c3ccccc3C2=O)C=C1 | 12 | -4 | 5 | 8 | 65*
Cc1ccc(S(=O)(=O)N2CCN(c3ncnc4scc(-c5ccccc5)c34)CC2)cc1 | 58 | 3 | 91* | nt | nt
O=C(O)CCCc1ccc2c(c1)CCc1ccccc1-2 | nt | 185* | nt | nt | -8
Cc1nc(SCc2ccc(OCCC(C)C)cc2)n[nH]1 | 4 | 301* | 17 | 5 | 6
COc1ccc(S(=O)(=O)Cc2ccc(C(=O)N3CCN(c4cccc(C)c4C)CC3)o2)cc1 | 9 | 0 | 7 | 3 | 40
COc1cc(S(=O)(=O)NC2CCCCC2)ccc1Cl | -4 | 91* | 0 | -9 | -6
CCOc1ccc(Nc2nc(N)nc(CCl)n2)cc1 | 4 | -1 | 7 | -1 | 99*
COc1ccccc1NC(=O)COc1cccc2c1CCNC2=O | 5 | -1 | 4 | nt | 3
C=CCC(Cc1ccc(F)cc1)C(=O)OCC1CCCN1C(=O)C(CC=C)CC(=O)N(CCO)Cc1ccccc1 (stereo unspecified) | 0 | nt | 0 | nt | nt
COc1ccc(CN2CC(=O)N(c3ccc(Cl)cc3)C2=S)cc1OC | -4 | 0 | -1 | 6 | 8
CCN(CC(=O)Nc1cc(Cl)ccc1C)c1ncnc2sc(C)c(C)c12 | 19 | 33* | 3 | 1 | 1
O=C(NCc1cccc(Cl)c1)c1ccc(CS(=O)Cc2ccc(Cl)cc2)o1 (stereo unspecified) | 4 | 0 | 0 | 6 | -1
N#CC(=Cc1ccc(O)c([N+](=O)[O-])c1)c1nc2ccccc2s1 | 97* | nt | 96* | nt | nt
COc1ccc(-c2cc(C(=O)N3CCN(S(=O)(=O)c4ccccc4)CC3)[nH]n2)cc1 | 32 | 1 | -4 | 2 | 2
COc1cccc(-c2nnc(NC(=O)c3cccc(F)c3)o2)c1 | 98* | -1 | 98* | nt | 9
CCC(C)NC(=O)c1ccc2c(c1)S(=O)(=O)c1ccccc1C2=O (stereo unspecified) | 4 | 0 | 5 | -6 | -1
